Holding throughout (details): mRNA level, 48 h; actives raise or lower the signal
Read-out in assay [1]: cysteine-aspartic acid protease (CASP8), CASP8 (gene 841)
Kind of assay: LTEA_HepaRG_CASP8: Life Technologies and Expression Analysis (LTEA) Assay for cysteine-aspartic acid protease (CASP8) using HepaRG (AID 2283480). The procedure, abridged:
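HepaRG, 48 h exposure, duplicate wells; 8 conc, half-log from 100 uM, 0.5% DMSO. Serum-free induction medium. CASP8 mRNA by TaqMan qRT-PCR, norm. ACTB/GAPDH/POLR2A; gain/loss fitted vs DMSO.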

Read-out in assay [2]: Cytochrome P450 (CYP2B6), CYP2B6 (gene 1555)
In words: LTEA_HepaRG_CYP2B6: Life Technologies and Expression Analysis (LTEA) Assay for Cytochrome P450 (CYP2B6) using HepaRG (AID 2283481). The procedure, abridged: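 Read-out is CYP2B6 mRNA by TaqMan qRT-PCR, normalized to three housekeeping genes and fitted bidirectionally against 0.5% DMSO baseline. Human HepaRG cells received test chemicals for 48 h, top concentration 100 uM, half-log dilutions.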

Read-out in assay [3]: Cytochrome P450 2C19 (Homo sapiens) (UniProt P33261)
In words: LTEA_HepaRG_CYP2C19: Life Technologies and Expression Analysis (LTEA) Assay for CYP2C19 using HepaRG (AID 2283482). The procedure, abridged:
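HepaRG, 48 h chemical exposure, 8-pt half-log series from 100 uM in 0.5% DMSO, duplicates. Readout: CYP2C19 mRNA by TaqMan qRT-PCR, housekeeping-normalized. Bidirectional fit vs DMSO baseline; phenobarbital 1mM as induction control.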

Read-out in another assay: CYP2C8 (gene 1558)
Kind of assay: LTEA_HepaRG_CYP2C8: Life Technologies and Expression Analysis (LTEA) Assay for CYP2C8 using HepaRG (AID 2283483). The procedure, abridged: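 CYP2C8 mRNA induction or loss, by qRT-PCR normalized to ACTB/GAPDH/POLR2A, is read in HepaRG cells after 48 h treatment. Concentrations run from 100 uM down in half-log dilutions, with 0.5% DMSO as vehicle and baseline.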

Read-out in another assay: CYP2C9 (gene 1559)
Kind of assay: LTEA_HepaRG_CYP2C9: Life Technologies and Expression Analysis (LTEA) Assay for CYP2C9 using HepaRG (AID 2283484). The essentials: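 Cells plated 48 h, switched to serum-free induction medium, then treated in duplicate for 48 h at eight concentrations (max 100 uM, 0.5% DMSO). RNA then analysed by qRT-PCR for CYP2C9; curves fitted in both directions relative to DMSO.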

Read-out in another assay: CYP2E1 (gene 1571)
Kind of assay: LTEA_HepaRG_CYP2E1: Life Technologies and Expression Analysis (LTEA) Assay for CYP2E1 using HepaRG (AID 2283485). The essentials:
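Differentiated HepaRG cells were treated in duplicate for 48 h with chemicals in 0.5% DMSO, from 100 uM downward in half-log dilutions. RNA was then analysed by qRT-PCR for CYP2E1 induction or loss.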

Read-out in a further assay: CYP4A11 (gene 1579)
In words: LTEA_HepaRG_CYP4A11: Life Technologies and Expression Analysis (LTEA) Assay for CYP4A11 using HepaRG (AID 2283486). The essentials: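 CYP4A11 transcript levels were quantified by TaqMan qRT-PCR after HepaRG human liver cells were treated for 48 hours with test chemicals (top 100 uM, half-log dilutions, 0.5% DMSO). Gain or loss of signal was fitted relative to DMSO.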

Read-out in assay [4]: Cytochrome P450 3A4 (Homo sapiens) (UniProt P08684)
In words: LTEA_HepaRG_CYP3A4: Life Technologies and Expression Analysis (LTEA) Assay for CYP3A4 using HepaRG (AID 2283487). The procedure, abridged:
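CYP3A4 transcript measured by TaqMan qRT-PCR and normalized to three housekeeping genes after 48 h chemical exposure of human HepaRG cells. Top concentration 100 uM, half-log steps, 0.5% DMSO vehicle; gain or loss fitted against DMSO baseline.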

Read-out in assay [5]: DNA damage-inducible transcript 3 (DDIT3), DDIT3 (gene 1649)
In words: LTEA_HepaRG_DDIT3: Life Technologies and Expression Analysis (LTEA) Assay for DNA damage-inducible transcript 3 (DDIT3) using HepaRG (AID 2283488). The procedure, abridged:
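Changes in DDIT3 transcript, in either direction relative to 0.5% DMSO vehicle, were quantified by TaqMan qRT-PCR after 48 h chemical exposure of HepaRG cells at 8 concentrations, maximum 100 uM.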

Read-out in assay [6]: Pro-epidermal growth factor (Homo sapiens) (UniProt P01133)
In words: LTEA_HepaRG_EGF: Life Technologies and Expression Analysis (LTEA) Assay for Epidermal growth factor (EGF) using HepaRG (AID 2283489). The essentials:
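qRT-PCR readout of EGF transcript after 48 h chemical exposure of HepaRG cells; eight concentrations from 100 uM down in half-log steps, duplicate wells, 0.5% DMSO vehicle. Bidirectional curve fitting against DMSO baseline.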

We go through 18 molecules from PubChem BioAssay (EPA / NIEHS).

Activity calls are given as the source filed them. The calls were made as follows: active = hit-call score of the fitted dose curve at least 0.9, where 1 is the maximum; inactive = score below 0.9.

Chain of Cytochrome P450 2C19 (Homo sapiens) (P33261 whole entry, looked up): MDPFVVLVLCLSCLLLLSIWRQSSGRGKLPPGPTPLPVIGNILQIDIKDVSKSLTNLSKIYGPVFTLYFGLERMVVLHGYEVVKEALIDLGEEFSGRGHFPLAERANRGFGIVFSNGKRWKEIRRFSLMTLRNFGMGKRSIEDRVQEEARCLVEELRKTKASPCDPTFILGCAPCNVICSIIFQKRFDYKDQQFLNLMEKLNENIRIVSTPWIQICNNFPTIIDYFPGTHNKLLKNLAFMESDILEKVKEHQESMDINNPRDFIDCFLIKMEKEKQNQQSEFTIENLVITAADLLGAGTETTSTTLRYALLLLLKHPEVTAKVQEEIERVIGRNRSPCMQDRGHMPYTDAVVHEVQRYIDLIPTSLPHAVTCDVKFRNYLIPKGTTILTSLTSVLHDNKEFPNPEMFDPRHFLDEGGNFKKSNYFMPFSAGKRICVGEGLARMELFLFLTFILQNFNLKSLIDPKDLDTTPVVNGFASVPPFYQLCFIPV
Chain of Cytochrome P450 3A4 (Homo sapiens) (P08684 whole entry, looked up): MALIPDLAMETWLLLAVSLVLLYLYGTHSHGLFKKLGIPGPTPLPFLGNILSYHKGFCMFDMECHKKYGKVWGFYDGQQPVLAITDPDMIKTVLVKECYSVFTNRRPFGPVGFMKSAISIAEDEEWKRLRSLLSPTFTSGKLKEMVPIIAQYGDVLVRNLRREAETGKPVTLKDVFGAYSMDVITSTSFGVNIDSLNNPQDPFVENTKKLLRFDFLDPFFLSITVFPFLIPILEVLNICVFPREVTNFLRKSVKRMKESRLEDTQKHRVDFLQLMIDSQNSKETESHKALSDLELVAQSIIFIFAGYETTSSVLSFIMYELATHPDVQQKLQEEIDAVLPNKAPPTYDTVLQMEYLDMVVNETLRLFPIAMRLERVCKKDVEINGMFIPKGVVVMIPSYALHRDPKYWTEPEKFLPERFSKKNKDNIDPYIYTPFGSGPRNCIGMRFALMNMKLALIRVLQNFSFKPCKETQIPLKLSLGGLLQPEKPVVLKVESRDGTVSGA

A word on the AC50: it is the concentration giving half of the maximal activity seen. Consider `Cn1c(-c2ccccc2)cc(-c2ccccc2)[n+]1C`, for which the concentration at half-maximal activity (AC50) was 89.2 µM (active) in assay [1]; 11.3 µM (active) in [2]; 50 µM (active) in [3]; 13.5 µM (active) in the assay with CYP2C8 (gene 1558); 19.5 µM (active) with CYP2C9 (gene 1559); 24.5 µM (active) with CYP2E1 (gene 1571). Moreover, the concentration at half-maximal activity (AC50) in the assay with CYP4A11 (gene 1579) is 20.3 µM (active); in [4], 50 µM (active); in assay [5], 13.5 µM (active); in [6], 81.3 µM (active).

Consider `Cc1nc(N(C)C)nc(OC(=O)N(C)C)c1C`, for which the call (in assay [1]; with CYP2C9 (gene 1559); with CYP2E1 (gene 1571); with CYP4A11 (gene 1579); in [5]; in assay [6]) was inactive. The half-maximal activity concentration (AC50) is 8.42 µM (active) in assay [2], 19.7 µM (active) in assay [3] and 9.92 µM (active) in the assay with CYP2C8 (gene 1558).

Consider `CC(C)Nc1nc(Cl)nc(NC(C)C)n1`, for which the molecule was called inactive (in assay [1]; in the assay with CYP2C8 (gene 1558); with CYP2C9 (gene 1559); with CYP4A11 (gene 1579); in assay [5]; in [6]). Further, the AC50 in assay [2] was 2.93 µM (active); in assay [3] it was 4.74 µM (active); with CYP2E1 (gene 1571), 37.8 µM (active).

`COCC(=O)N(c1c(C)cccc1C)C(C)C(=O)OC` (configuration not stated): the molecule was called inactive (in [1]; with CYP2C8 (gene 1558); with CYP2C9 (gene 1559); in the assay with CYP4A11 (gene 1579); in assay [5]; in [6]). In addition, the AC50 is 1.23 µM (active) in [2], 3.91 µM (active) in assay [3] and 50 µM (active) in the assay with CYP2E1 (gene 1571).

For `Cc1cc(C)nc(Nc2ccccc2)n1`, the call (in assay [1]; in assay [3]; with CYP2C8 (gene 1558); with CYP2C9 (gene 1559); with CYP2E1 (gene 1571); in assay [5]) was inactive. Besides, the molecule was called inactive in assay [6]. Also, the concentration at half-maximal activity (AC50) in assay [2] was 6.39 µM (active); with CYP4A11 (gene 1579), 50 µM (active).

Regarding `CS(=O)(=O)c1ccc(C(=O)C2C(=O)CCCC2=O)c([N+](=O)[O-])c1`, the result (in assay [1]; in assay [2]; in assay [3]; with CYP2C8 (gene 1558); in the assay with CYP2C9 (gene 1559); with CYP2E1 (gene 1571)) was inactive. Moreover, the call (in the assay with CYP4A11 (gene 1579); in [5]; in [6]) was inactive.

For the molecule `COP(=S)(OC)SCn1nnc2ccccc2c1=O`, the outcome (in assay [1]; in the assay with CYP2C8 (gene 1558); with CYP2C9 (gene 1559); with CYP2E1 (gene 1571); with CYP4A11 (gene 1579); in [5]) was inactive. Besides, the call in assay [6] was inactive. Also, the AC50 in assay [2] is 6.27 µM (active); in assay [3] it was 40.9 µM (active).

As for `CNC(=O)N(C)c1nnc(C(C)(C)C)s1`, the result (in assay [1]; in assay [3]; with CYP2C8 (gene 1558); with CYP2C9 (gene 1559); with CYP4A11 (gene 1579); in [4]) was inactive. Moreover, the molecule was classed as inactive in [5] and in assay [6]. In assay [2], the AC50 was 31.6 µM (active).

For `CC(C)Oc1cccc(NC(=O)c2ccccc2C(F)(F)F)c1`, the molecule was classed as inactive (in assay [1]; in the assay with CYP2C9 (gene 1559); in the assay with CYP4A11 (gene 1579); in assay [5]; in assay [6]). The concentration at half-maximal activity (AC50) in assay [2] was 33 µM (active); in [3], 40.2 µM (active); in the assay with CYP2C8 (gene 1558) it was 50 µM (active); with CYP2E1 (gene 1571), 84.4 µM (active).

On to `O=C1C2CC=CCC2C(=O)N1SC(Cl)(Cl)Cl` (configuration not stated), for which the outcome (in assay [1]; in [2]; in assay [3]; with CYP2C8 (gene 1558); with CYP2C9 (gene 1559); with CYP2E1 (gene 1571)) was inactive. Further, the molecule was classed as inactive (with CYP4A11 (gene 1579); in [5]; in assay [6]).

With `CC1(C)C(C(=O)OC(C#N)c2cccc(Oc3ccccc3)c2)C1(C)C` (configuration not stated), the outcome (in assay [1]; in the assay with CYP2C8 (gene 1558); with CYP2C9 (gene 1559); in [5]; in [6]) was inactive. The concentration at half-maximal activity (AC50) in [2] was 67.6 µM (active); in [3], 50 µM (active); with CYP2E1 (gene 1571), 9.92 µM (active); with CYP4A11 (gene 1579), 50 µM (active).

Turning to `Cc1c(COC(=O)[C@@H]2[C@H](/C=C(\Cl)C(F)(F)F)C2(C)C)cccc1-c1ccccc1`, the molecule was called inactive (in assay [1]; with CYP2C8 (gene 1558); with CYP2C9 (gene 1559); in the assay with CYP4A11 (gene 1579); in assay [6]). Also, the AC50 in [3] was 17.9 µM (active); with CYP2E1 (gene 1571), 48.2 µM (active); in assay [5], 81.2 µM (active).

For the molecule `CC(C)C1(C)N=C(c2ncccc2C(=O)O)NC1=O` (configuration not stated), the molecule was called inactive (in assay [1]; in assay [2]; in [3]; with CYP2C8 (gene 1558); with CYP2C9 (gene 1559); in the assay with CYP2E1 (gene 1571)). The outcome (in the assay with CYP4A11 (gene 1579); in [5]; in [6]) was inactive.

For `CCN(CC)c1nc(C)cc(OP(=S)(OC)OC)n1`, the molecule was called inactive (in assay [1]; in the assay with CYP2C8 (gene 1558); with CYP2C9 (gene 1559); with CYP4A11 (gene 1579); in assay [5]; in [6]). Besides, the values for the AC50 (in [2]; in [3]; with CYP2E1 (gene 1571)) were 2.79 µM (active), 12.1 µM (active) and 37.4 µM (active), respectively.

Regarding `COc1cc(OC)nc(NC(=O)NS(=O)(=O)c2ncccc2OCC(F)(F)F)n1`, the molecule was classed as inactive (in assay [1]; in the assay with CYP2C8 (gene 1558); with CYP2E1 (gene 1571); with CYP4A11 (gene 1579); in [5]; in assay [6]). Also, the AC50 is 23.8 µM (active) in [2], 16.3 µM (active) in assay [3] and 6.59 µM (active) with CYP2C9 (gene 1559).

Regarding `O=P(O)(O)CCCl`, the molecule was classed as inactive (in assay [1]; in [2]; with CYP2C8 (gene 1558); in the assay with CYP2C9 (gene 1559); in the assay with CYP2E1 (gene 1571); with CYP4A11 (gene 1579)). The result in assay [5] and in assay [6] was inactive. The half-maximal activity concentration (AC50) in assay [3] was 0.396 µM (active).

Turning to `C=CCOC(=O)C(C)(C)OC(=O)c1cc(-n2c(=O)cc(C(F)(F)F)n(C)c2=O)ccc1Cl`, the call (in assay [1]; in assay [3]; with CYP2C8 (gene 1558); in the assay with CYP2C9 (gene 1559); in the assay with CYP2E1 (gene 1571); with CYP4A11 (gene 1579)) was inactive. Besides, the result in [5] and in assay [6] was inactive. In assay [2], the AC50 is 6.65 µM (active).

As for `CCCN(CC)CC1COC2(CCC(C(C)(C)C)CC2)O1` (configuration not stated), the call (in [1]; in assay [3]; with CYP2C8 (gene 1558); with CYP2C9 (gene 1559); with CYP2E1 (gene 1571); in the assay with CYP4A11 (gene 1579)) was inactive. Besides, the molecule was called inactive in [5] and in assay [6]. In addition, the AC50 in [2] was 50 µM (active).
